Consider 22 molecules from PubChem BioAssay (NCATS).

Records with an inconclusive call do not appear. Entries that show only a call come without a potency. Activity calls are given as the source filed them. The call rests on the fitted dose curve; in most records, active means well fitted curve in the direction sought with a large enough effect; inconclusive means small, poorly fitted or top-dose-only effect, or another doubt; inactive means no such curve, though single readings can be large; an effect the other way counts as inactive or inconclusive.

Assay [1] has as its target Voltage-gated inwardly rectifying potassium channel KCNH2 (Homo sapiens) (UniProt Q12809). Briefly: qHTS Assay for Small Molecule Inhibitors of the Human hERG Channel Activity (AID 588834).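 Further: top concentration of the series differs between compounds; lower thallium flux fluorescence means stronger hERG block; nearly all actives have a fitted effect of over 50% in size.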 In a few lines: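 Homogeneous FluxOR thallium flux assay using hERG-expressing U2OS cells (BacMam). Compound treatment about 10 minutes preceded stimulation; reduced fluorescence taken as channel block.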
On the technique in general: qHTS replaces the single test concentration by a dilution series.

Assay [2] concerns the target Luciferin 4-monooxygenase (Photinus pyralis) (UniProt P08659). Description: Biochemical firefly luciferase enzyme assay for NPC (AID 624030). Further: nearly all actives have a fitted effect of over 70% in size. Further: potency means the concentration at half of the fitted maximal effect. The essentials:
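Counter-screen for direct inhibition of the luciferase enzyme by approved-drug library compounds, run at 10 nM enzyme in 50 mM Tris acetate (final). Luminescence was read within 5 min of enzyme-buffer addition and normalized to PTC124 versus DMSO (0%).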

Assay [3] in a line: S16 Schwann cell viability assay (CellTiter-Glo assay) (AID 624031).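 Further: cellular ATP luminescence as a viability measure; series mostly up to about 58 µM; nearly all actives have a fitted effect of over 70% in size.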 The essentials: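 Luminescent ATP read-out (CellTiter-Glo) after 24 h compound exposure of native S16 rat Schwann cells at 37 °C. Signals were normalized between cell-free wells and DMSO-treated cells, set as 0% activity.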
The target in assay [4] is Glutaminase kidney isoform, mitochondrial (Homo sapiens) (UniProt O94925). Briefly: qHTS for Inhibitors of Glutaminase (GLS): LOPAC Validation (AID 624146).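 Further: glutamate product detected by oxidase and peroxidase coupled Amplex red fluorescence gain; series mostly up to about 46 µM; nearly all actives have a fitted effect of over 60% in size.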 In a few lines:
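Compounds were pin-transferred onto hKGA, after which L-glutamine (1 mM solution) and a detection mix of glutamate oxidase, HRP and Amplex Red were added. Initial and 30 min RT fluorescence reads were collected.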

Assay [5] can be described thus: qHTS of Trypanosoma Brucei Inhibitors: LOPAC Validation (AID 624147). The essentials:
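Enzyme and substrate buffer are dispensed first and compound is pin-transferred. ADP at 130 uM final then starts the reaction, which runs 45 min at room temperature. Detection reagent is added for 10 min before luminescence is imaged.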

Assay [6] is described as follows: S16 Schwann cell PMP22 intronic element firefly luciferase assay (AID 624032). Further: series mostly up to about 58 µM; nearly all actives have a fitted effect of over 30% in size. The essentials: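 Rat S16 Schwann cells stably carrying a PMP22 intronic element-driven Fluc reporter were seeded overnight, then exposed to compounds for 24 h at 37 °C. Luminescence was normalized to PTC124 (positive control) and DMSO (0% activity).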

Luciferin 4-monooxygenase (Photinus pyralis), sequence (P08659 whole entry, looked up): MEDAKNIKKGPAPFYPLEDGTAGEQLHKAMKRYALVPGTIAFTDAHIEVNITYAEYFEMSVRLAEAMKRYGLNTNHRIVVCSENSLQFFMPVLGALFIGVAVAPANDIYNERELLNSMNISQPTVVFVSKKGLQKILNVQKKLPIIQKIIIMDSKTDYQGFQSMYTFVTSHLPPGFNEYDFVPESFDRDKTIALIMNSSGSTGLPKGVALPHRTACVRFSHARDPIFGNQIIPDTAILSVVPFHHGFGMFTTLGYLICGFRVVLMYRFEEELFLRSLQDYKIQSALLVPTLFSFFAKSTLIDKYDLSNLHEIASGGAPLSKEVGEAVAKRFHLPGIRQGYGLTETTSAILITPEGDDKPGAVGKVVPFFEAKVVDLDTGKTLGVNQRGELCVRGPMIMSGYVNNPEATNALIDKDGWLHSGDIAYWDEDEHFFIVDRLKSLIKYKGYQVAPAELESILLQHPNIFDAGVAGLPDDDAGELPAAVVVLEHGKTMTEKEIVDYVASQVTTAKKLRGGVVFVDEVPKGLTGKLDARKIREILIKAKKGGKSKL
Voltage-gated inwardly rectifying potassium channel KCNH2 (Homo sapiens), sequence (Q12809 whole entry, looked up): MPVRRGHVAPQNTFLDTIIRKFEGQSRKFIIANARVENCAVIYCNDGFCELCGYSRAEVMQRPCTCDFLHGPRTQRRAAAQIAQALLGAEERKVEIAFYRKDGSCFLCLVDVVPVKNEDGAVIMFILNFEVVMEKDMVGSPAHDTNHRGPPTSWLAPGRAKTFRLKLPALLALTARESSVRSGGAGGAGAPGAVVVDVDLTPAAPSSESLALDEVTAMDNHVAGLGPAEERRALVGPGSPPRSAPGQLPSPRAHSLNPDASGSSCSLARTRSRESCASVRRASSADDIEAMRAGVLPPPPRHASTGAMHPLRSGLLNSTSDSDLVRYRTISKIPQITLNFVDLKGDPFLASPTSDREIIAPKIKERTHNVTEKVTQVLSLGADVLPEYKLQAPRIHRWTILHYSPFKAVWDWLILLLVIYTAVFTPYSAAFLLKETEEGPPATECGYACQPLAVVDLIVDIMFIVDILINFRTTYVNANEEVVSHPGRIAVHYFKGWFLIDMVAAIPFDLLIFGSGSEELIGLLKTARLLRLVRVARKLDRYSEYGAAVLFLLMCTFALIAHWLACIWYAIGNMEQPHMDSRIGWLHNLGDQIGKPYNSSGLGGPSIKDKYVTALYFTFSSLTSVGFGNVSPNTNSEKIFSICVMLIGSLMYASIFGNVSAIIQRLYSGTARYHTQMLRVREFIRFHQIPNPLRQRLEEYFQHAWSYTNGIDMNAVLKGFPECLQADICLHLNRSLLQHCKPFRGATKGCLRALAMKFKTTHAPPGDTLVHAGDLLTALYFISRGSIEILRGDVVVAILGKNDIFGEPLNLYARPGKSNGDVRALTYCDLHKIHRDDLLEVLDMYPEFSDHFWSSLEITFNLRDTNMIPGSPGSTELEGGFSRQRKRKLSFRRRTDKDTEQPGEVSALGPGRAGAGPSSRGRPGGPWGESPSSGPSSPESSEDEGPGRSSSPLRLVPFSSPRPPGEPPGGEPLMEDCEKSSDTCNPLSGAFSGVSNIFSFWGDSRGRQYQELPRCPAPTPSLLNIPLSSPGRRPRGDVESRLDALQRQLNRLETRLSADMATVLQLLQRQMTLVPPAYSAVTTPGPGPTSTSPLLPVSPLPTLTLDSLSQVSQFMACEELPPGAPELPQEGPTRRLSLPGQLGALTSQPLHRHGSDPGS
Glutaminase kidney isoform, mitochondrial (Homo sapiens), sequence (O94925 whole entry, looked up, canonical isoform): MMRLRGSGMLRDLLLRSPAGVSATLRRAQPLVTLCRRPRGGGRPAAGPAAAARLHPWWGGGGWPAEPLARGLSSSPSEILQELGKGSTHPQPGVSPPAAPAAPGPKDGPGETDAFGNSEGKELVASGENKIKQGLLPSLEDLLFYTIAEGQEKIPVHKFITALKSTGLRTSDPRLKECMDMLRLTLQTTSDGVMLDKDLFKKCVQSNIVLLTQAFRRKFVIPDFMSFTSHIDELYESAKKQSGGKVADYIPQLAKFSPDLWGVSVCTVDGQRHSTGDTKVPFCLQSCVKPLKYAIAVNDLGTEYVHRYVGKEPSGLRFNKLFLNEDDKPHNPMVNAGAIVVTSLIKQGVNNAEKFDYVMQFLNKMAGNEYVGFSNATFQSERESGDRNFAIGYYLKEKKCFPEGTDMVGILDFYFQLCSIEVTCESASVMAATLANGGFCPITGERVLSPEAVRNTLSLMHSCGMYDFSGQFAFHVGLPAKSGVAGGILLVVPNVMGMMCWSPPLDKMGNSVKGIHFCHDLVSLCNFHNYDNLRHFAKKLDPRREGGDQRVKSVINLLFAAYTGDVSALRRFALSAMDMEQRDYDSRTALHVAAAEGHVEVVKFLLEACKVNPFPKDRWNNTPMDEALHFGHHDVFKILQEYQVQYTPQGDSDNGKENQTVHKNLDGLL

For `O=C(O)c1nn(Cc2ccc(Cl)cc2Cl)c2ccccc12`, the Potency entry in assay [1], in assay [2] and in assay [3] was “inactive” each time. The result in assay [4] and in assay [5] was inactive.
Turning to `Cc1nnc2n1-c1sc(CCc3ccc(CC(C)C)cc3)cc1C(c1ccccc1Cl)=NC2C` (stereo unspecified), the Potency result in assay [2] is “inactive”.
As for `Cc1ccc(O)cc1`, the Potency entry in assay [2] is “inactive”.
Same read-out and setting: the result for `COc1ccc2c(C(=O)c3ccc(Cl)cc3)c(C)n(CC(=O)O)c2c1` reads “inactive”.
Consider `C[N+]1(CCC(C(N)=O)(c2ccccc2)c2ccccc2)CCCCC1`, for which the Potency result in assay [1], in assay [2], in assay [3] and in assay [6] was “inactive” in each case.
`CCCOC(=O)Cc1ccc(OCC(=O)N(CC)CC)c(OC)c1`: the Potency result in assay [2] is “inactive”.
The same measure, in the same setting: the result for `CN(C)CCc1c[nH]c2ccc(O)cc12` reads “inactive”; that for `Cc1nnc2n1-c1sc(CCC(=O)N3CCOCC3)cc1C(c1ccccc1Cl)=NC2`, “inactive”.
For `CC(C)NCC(O)c1ccc(N)c(C#N)c1` (stereo unspecified), the Potency entry in assay [1], in assay [2], in assay [3] and in assay [6] was “inactive” each time.
Turning to `O=C(N[C@@H]1N=C(c2ccccc2F)c2cccc3c2N(CC3)C1=O)c1cc2ccccc2[nH]1`, the Potency entry in assay [2] was “inactive”.
`CN(C)CCc1c[nH]c2ccccc12`: the Potency result in assay [2] is “inactive”.
`NC(=O)CN1CCCC1=O`: the Potency result in assay [1], in assay [2], in assay [3] and in assay [6] was “inactive” each time. For the same molecule, the result in assay [4] and in assay [5] was inactive.
In the case of `CC1N=C(N)OC1c1ccccc1` (stereo unspecified), in assay [2], the Potency entry was “inactive”.
The same measure, in the same setting: the result for `COc1cc(CC(C)N)cc2c1OCO2` (stereo unspecified) reads “inactive”.
As to `C[C@]12C=CC(=O)C=C1CC[C@@H]1[C@@H]2CC[C@@]2(C)[C@H]1CC[C@]2(C)O`, the Potency result in assay [1], in assay [2], in assay [3] and in assay [6] was “inactive” each time.
For `NC(=O)OCCCc1ccccc1`, the Potency result in assay [1], in assay [2], in assay [3] and in assay [6] was “inactive” throughout.
Take `c1ccc(CCNc2nc(-c3ccccc3)cs2)cc1`: in assay [2], the Potency was 1.61 µM (active).
Regarding `Cc1cccc(Cc2cnc[nH]2)c1C`, the Potency result in assay [2] is “inactive”.
As to `CCC1(CC)C(=O)NC(=O)NC1=O`, the Potency result in assay [1], in assay [2], in assay [3] and in assay [6] was “inactive” each time.
Consider `CNC(C)Cc1ccc2c(c1)OCO2` (stereo unspecified), for which, in assay [2], the Potency result is “inactive”.
For `Cc1nc2ccccc2c(=O)n1-c1ccccc1Cl`, in assay [2], the Potency result was “inactive”.
Still for that read-out and setting: for `C[N+](C)(C)CCCCCCCCCC[N+](C)(C)C` the value was “inactive”.
